# Source: PubChem BioAssay AID1159580 (chemical genetic matrix, 2015)
# Among all 5,500 compounds or so, about 2,000 (36%) were called active. About 18% were inconclusive and are not listed. The list shows a part of the results. A number with no mark means an inactive call. Rule as the data show it: active = normalized growth mostly below about 0.91 (no sharp cut-off); inconclusive = no clear call, values can overlap the other calls; inactive = mostly above about 0.92.
# Test: chemical genetic growth profiling, strain panel (AID 1159580);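 also: tested at 20 µM; growth read once vehicle control cultures reached saturation at 30 °C; 1 = growth at the plate median or of vehicle wells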
# Details: growth OD
# [1] = S. cerevisiae deletion strains, locus YDL101C, strain DUN1, stronger effect = lower value
# [2] = S. cerevisiae deletion strains, locus YHR030C, strain SLT2, stronger effect = lower value
# [3] = S. cerevisiae deletion strains, locus YAL013W, strain DEP1, stronger effect = lower value
# [4] = S. cerevisiae deletion strains, locus YBR229C, strain ROT2, stronger effect = lower value
# [5] = S. cerevisiae deletion strains, locus YDL134C, strain PPH21, stronger effect = lower value
# [6] = S. cerevisiae deletion strains, locus YDR150W, strain NUM1, stronger effect = lower value
# [7] = S. cerevisiae deletion strains, locus YEL061C, strain CIN8, stronger effect = lower value
# [8] = S. cerevisiae deletion strains, locus YGR078C, strain PAC10, stronger effect = lower value
# [9] = S. cerevisiae deletion strains, locus YHR087W, strain rtc3, stronger effect = lower value
# [10] = S. cerevisiae deletion strains, locus YJR043C, strain POL32, stronger effect = lower value
# [11] = S. cerevisiae deletion strains, locus YJR075W, strain HOC1, stronger effect = lower value
# [12] = S. cerevisiae deletion strains, locus YLR039C, strain RIC1, stronger effect = lower value
# [13] = S. cerevisiae deletion strains, locus YLR058C, strain SHM2 (second series), stronger effect = lower value
# [14] = S. cerevisiae deletion strains, locus YLR085C, strain ARP6, stronger effect = lower value
# [15] = S. cerevisiae deletion strains, locus YLR262C, strain YPT6, stronger effect = lower value
# [16] = S. cerevisiae deletion strains, locus YML094W, strain GIM5, stronger effect = lower value
# [17] = S. cerevisiae deletion strains, locus YMR219W, strain ESC1, stronger effect = lower value
# [18] = S. cerevisiae deletion strains, locus YMR263W, strain SAP30, stronger effect = lower value
# [19] = S. cerevisiae deletion strains, locus YNL128W, strain TEP1, stronger effect = lower value
# [20] = S. cerevisiae deletion strains, locus YNL153C, strain GIM3, stronger effect = lower value
# [21] = S. cerevisiae deletion strains, locus YNL298W, strain CLA4 (second series), stronger effect = lower value
# [22] = S. cerevisiae deletion strains, locus YNL322C, strain KRE1, stronger effect = lower value
# [23] = S. cerevisiae deletion strains, locus YNR030W, strain Alg12, stronger effect = lower value
# [24] = S. cerevisiae deletion strains, locus YOL006C, strain TOP1, stronger effect = lower value
# [25] = S. cerevisiae deletion strains, locus YPL055C, strain LGE1, stronger effect = lower value
# [26] = S. cerevisiae deletion strains, locus YPL241C, strain CIN2, stronger effect = lower value
# [27] = S. cerevisiae deletion strains, locus YPR135W, strain CTF4, stronger effect = lower value
smiles,measurement,setting,value
C/C(=N/Nc1ccccc1)c1cc(Cl)cc(Cl)c1O,normalized growth,"S. cerevisiae deletion strains, locus YAR019C, strain CDC15, stronger effect = lower value",0.964
same,normalized growth,"S. cerevisiae deletion strains, locus YBL105C, strain PKC1, stronger effect = lower value",0.977
same,normalized growth,"S. cerevisiae deletion strains, locus YBR135W, strain CKS1, stronger effect = lower value",0.954
same,normalized growth,"S. cerevisiae deletion strains, locus YBR136W, strain MEC1, stronger effect = lower value",0.954
same,normalized growth,"S. cerevisiae deletion strains, locus YBR160W, strain CDC28, stronger effect = lower value",0.958
same,normalized growth,"S. cerevisiae deletion strains, locus YDL017W, strain CDC7, stronger effect = lower value",0.964
same,normalized growth,"S. cerevisiae deletion strains, locus YDL028C, strain MPS1, stronger effect = lower value",0.967
same,normalized growth,[1],0.969
same,normalized growth,"S. cerevisiae deletion strains, locus YDL108W, strain KIN28, stronger effect = lower value",0.954
same,normalized growth,"S. cerevisiae deletion strains, locus YDL132W, strain cdc53, stronger effect = lower value",0.956
same,normalized growth,"S. cerevisiae deletion strains, locus YDL214C, strain PRR2, stronger effect = lower value",0.785
same,normalized growth,"S. cerevisiae deletion strains, locus YDR052C, strain DBF4, stronger effect = lower value",0.968
same,normalized growth,"S. cerevisiae deletion strains, locus YDR054C, strain cdc34, stronger effect = lower value",0.966
same,normalized growth,"S. cerevisiae deletion strains, locus YDR226W, strain ADK1, stronger effect = lower value",0.954
same,normalized growth,"S. cerevisiae deletion strains, locus YDR477W, strain SNF1, stronger effect = lower value",0.734
same,normalized growth,"S. cerevisiae deletion strains, locus YER123W, strain YCK3, stronger effect = lower value",0.734
same,normalized growth,"S. cerevisiae deletion strains, locus YER133W, strain GLC7, stronger effect = lower value",0.825
same,normalized growth,"S. cerevisiae deletion strains, locus YFL009W, strain cdc4, stronger effect = lower value",0.964
same,normalized growth,"S. cerevisiae deletion strains, locus YFL029C, strain CAK1, stronger effect = lower value",0.955
same,normalized growth,"S. cerevisiae deletion strains, locus YFR003C, strain YPI1, stronger effect = lower value",0.962
same,normalized growth,"S. cerevisiae deletion strains, locus YFR019W, strain FAB1, stronger effect = lower value",0.834
same,normalized growth,"S. cerevisiae deletion strains, locus YFR028C, strain CDC14, stronger effect = lower value",0.93
same,normalized growth,"S. cerevisiae deletion strains, locus YGR040W, strain KSS1, stronger effect = lower value",0.746
same,normalized growth,"S. cerevisiae deletion strains, locus YGR052W, strain FMP48, stronger effect = lower value",0.804
same,normalized growth,"S. cerevisiae deletion strains, locus YGR092W, strain DBF2, stronger effect = lower value",0.658
same,normalized growth,[2],0.308 (active)
same,normalized growth,"S. cerevisiae deletion strains, locus YHR079C, strain IRE1, stronger effect = lower value",0.748
same,normalized growth,"S. cerevisiae deletion strains, locus YHR082C, strain KSP1, stronger effect = lower value",0.731
same,normalized growth,"S. cerevisiae deletion strains, locus YHR205W, strain SCH9, stronger effect = lower value",0.694
same,normalized growth,"S. cerevisiae deletion strains, locus YIL147C, strain SLN1, stronger effect = lower value",0.968
same,normalized growth,"S. cerevisiae deletion strains, locus YJL095W, strain BCK1, stronger effect = lower value",0.815
same,normalized growth,"S. cerevisiae deletion strains, locus YJL128C, strain PBS2, stronger effect = lower value",0.884
same,normalized growth,"S. cerevisiae deletion strains, locus YJL157C, strain FAR1, stronger effect = lower value",0.79
same,normalized growth,"S. cerevisiae deletion strains, locus YJR016C, strain ILV3, stronger effect = lower value",0.954
same,normalized growth,"S. cerevisiae deletion strains, locus YJR066W, strain TOR1 (second series), stronger effect = lower value",0.829
same,normalized growth,"S. cerevisiae deletion strains, locus YJR066W, strain TOR1, stronger effect = lower value",0.66
same,normalized growth,"S. cerevisiae deletion strains, locus YKL048C, strain ELM1, stronger effect = lower value",0.87
same,normalized growth,"S. cerevisiae deletion strains, locus YKL067W, strain YNK1, stronger effect = lower value",0.851
same,normalized growth,"S. cerevisiae deletion strains, locus YKL101W, strain HSL1, stronger effect = lower value",0.798
same,normalized growth,"S. cerevisiae deletion strains, locus YKL193C, strain SDS22, stronger effect = lower value",0.948
same,normalized growth,"S. cerevisiae deletion strains, locus YKL203C, strain TOR2, stronger effect = lower value",0.745
same,normalized growth,"S. cerevisiae deletion strains, locus YLR113W, strain HOG1, stronger effect = lower value",0.792 (active)
same,normalized growth,"S. cerevisiae deletion strains, locus YLR133W, strain CKI1, stronger effect = lower value",0.731 (active)
same,normalized growth,"S. cerevisiae deletion strains, locus YLR403W, strain SFP1, stronger effect = lower value",0.681
same,normalized growth,"S. cerevisiae deletion strains, locus YML070W, strain DAK1, stronger effect = lower value",0.81
same,normalized growth,"S. cerevisiae deletion strains, locus YMR001C, strain CDC5, stronger effect = lower value",0.954
same,normalized growth,"S. cerevisiae deletion strains, locus YMR205C, strain PFK2 (second series), stronger effect = lower value",0.862
same,normalized growth,"S. cerevisiae deletion strains, locus YMR277W, strain FCP1, stronger effect = lower value",0.95
same,normalized growth,"S. cerevisiae deletion strains, locus YNL006W, strain LST8, stronger effect = lower value",0.966
same,normalized growth,"S. cerevisiae deletion strains, locus YNL020C, strain ARK1, stronger effect = lower value",0.647 (active)
same,normalized growth,"S. cerevisiae deletion strains, locus YNL161W, strain CBK1, stronger effect = lower value",0.964
same,normalized growth,"S. cerevisiae deletion strains, locus YNL183C, strain NPR1, stronger effect = lower value",0.872
same,normalized growth,"S. cerevisiae deletion strains, locus YNL207W, strain RIO2, stronger effect = lower value",0.958
same,normalized growth,"S. cerevisiae deletion strains, locus YNL222W, strain SSU72, stronger effect = lower value",0.961
same,normalized growth,"S. cerevisiae deletion strains, locus YNL307C, strain MCK1 (second series), stronger effect = lower value",0.632 (active)
same,normalized growth,"S. cerevisiae deletion strains, locus YOL078W, strain AVO1, stronger effect = lower value",0.961
same,normalized growth,"S. cerevisiae deletion strains, locus YOL136C, strain PFK27, stronger effect = lower value",0.764
same,normalized growth,"S. cerevisiae deletion strains, locus YOR061W, strain CKA2, stronger effect = lower value",0.784
same,normalized growth,"S. cerevisiae deletion strains, locus YOR119C, strain RIO1, stronger effect = lower value",0.732
same,normalized growth,"S. cerevisiae deletion strains, locus YOR231W, strain MKK1, stronger effect = lower value",0.855
same,normalized growth,"S. cerevisiae deletion strains, locus YOR329C, strain SCD5, stronger effect = lower value",0.974
same,normalized growth,"S. cerevisiae deletion strains, locus YPL031C, strain PHO85, stronger effect = lower value",0.742
same,normalized growth,"S. cerevisiae deletion strains, locus YPL153C, strain RAD53, stronger effect = lower value",0.78
same,normalized growth,"S. cerevisiae deletion strains, locus YPL204W, strain HRR25, stronger effect = lower value",0.737
same,normalized growth,"S. cerevisiae deletion strains, locus YPL209C, strain IPL1, stronger effect = lower value",0.965
same,normalized growth,"S. cerevisiae deletion strains, locus YPL256C, strain CLN2, stronger effect = lower value",0.774 (active)
same,normalized growth,"S. cerevisiae deletion strains, locus YPR025C, strain CCL1, stronger effect = lower value",0.963
same,normalized growth,"S. cerevisiae deletion strains, locus YPR106W, strain ISR1, stronger effect = lower value",0.942
same,normalized growth,"S. cerevisiae deletion strains, locus YPR111W, strain DBF20, stronger effect = lower value",0.938
same,normalized growth,"S. cerevisiae deletion strains, strain NNK1, stronger effect = lower value",0.951
same,normalized growth,"S. cerevisiae deletion strains, strain TSCII, stronger effect = lower value",0.967
C/C(=N/Nc1c(Cl)cc(Cl)cc1Cl)c1cc(F)ccc1OC(=O)c1ccccc1F,normalized growth,[3],0.99
same,normalized growth,[4],0.978
same,normalized growth,[1],0.969
same,normalized growth,[5],1.03
same,normalized growth,[6],0.991
same,normalized growth,[7],1.04
same,normalized growth,[8],0.983
same,normalized growth,[2],1.04
same,normalized growth,[9],0.978
same,normalized growth,[10],0.968
same,normalized growth,[11],0.984
same,normalized growth,"S. cerevisiae deletion strains, locus YKL190W, strain CNB1, stronger effect = lower value",1.03
same,normalized growth,[12],1.02
same,normalized growth,[13],1.01
same,normalized growth,[14],1.11
same,normalized growth,[15],0.957
same,normalized growth,[16],1.01
same,normalized growth,[17],0.966
same,normalized growth,[18],0.996
same,normalized growth,[19],1.03
same,normalized growth,[20],0.953
same,normalized growth,[21],1.07
same,normalized growth,[22],1.01
same,normalized growth,[23],1.03
same,normalized growth,[24],1.06
same,normalized growth,[25],0.981
same,normalized growth,[26],0.972
same,normalized growth,[27],0.962
same,normalized growth,"S. cerevisiae strains, strain wild type, stronger effect = lower value",1.03
CSC(=NC(=O)c1c(Cl)cccc1Cl)SC,normalized growth,[3],0.886 (active)
same,normalized growth,[4],0.856 (active)
same,normalized growth,[1],0.866 (active)
same,normalized growth,[5],0.782 (active)
same,normalized growth,[6],0.992
same,normalized growth,[7],0.781 (active)
same,normalized growth,[8],0.912 (active)
same,normalized growth,[2],0.194 (active)
same,normalized growth,[9],0.896 (active)
same,normalized growth,"S. cerevisiae deletion strains, locus YJL187C, strain SWE1, stronger effect = lower value",0.82 (active)
same,normalized growth,[10],0.904 (active)
same,normalized growth,[11],0.776 (active)
same,normalized growth,[12],0.284 (active)
same,normalized growth,[13],0.924 (active)
same,normalized growth,[14],0.332 (active)
same,normalized growth,[15],0.275 (active)
same,normalized growth,[16],0.85 (active)
same,normalized growth,[17],0.932 (active)
same,normalized growth,[18],0.931
same,normalized growth,"S. cerevisiae deletion strains, locus YMR307W, strain GAS1, stronger effect = lower value",0.177 (active)
same,normalized growth,[19],0.928
same,normalized growth,[20],0.852 (active)
same,normalized growth,[21],0.636 (active)
same,normalized growth,[22],0.925 (active)
same,normalized growth,[23],0.747 (active)
same,normalized growth,[24],0.541 (active)
same,normalized growth,[25],0.919
same,normalized growth,[26],0.663 (active)
same,normalized growth,[27],0.313 (active)
